Screens (PubChem)
Most compounds without a hit are left out; they make up all but 1.9% or so of the library.
MsrA inhibitor: inhibits bovine methionine sulfoxide reductase A. purified bovine MsrA, absorbance read-out. inhibition, % at 15.5 µM. 360,000 compounds, 0.75% hits. AID 651718;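 also: 0% = vehicle wells with enzyme and 100% = reference inhibitor wells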
PLC-beta3 inh: inhibitors of human phospholipase C beta3; Q01970; Purified PLC-beta3, fluorogenic substrate, fluorescence; inhibition, % at 12.2 µM; 370,000 compounds, 0.18% hits; in the data active = inhibition above about 11%;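 also: 0% = median of compound wells on plate and 100% = full blocker control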
PLCg1 inh: inhibitors of human phospholipase C gamma1 | P19174 | purified PLC-gamma1, fluorogenic substrate, fluorescence | inhibition, % at 12.2 µM | 370,000 compounds, 0.84% hits; in the data active = inhibition above about 9.5%
bovine MsrA act: activates bovine MsrA enzyme. 360,000 compounds, 0.3% hits. AID 602163. purified bovine MsrA, absorbance read-out. activation, % at 10.6 µM; in the data active = activation above about 7.5%;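 also: 0% = vehicle and 100% = reference activator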
MsrA inh confirm: bovine MsrA inhibition, confirmed | 2,300 compounds, 41% hits | AID 651822 | purified bovine MsrA, absorbance read-out | inhibition, % at 15.5 µM | shares compounds with MsrA inhibitor;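 also: coupled to thioredoxin reductase with NADPH and selenocystamine and DMSO as substrate; 0% = vehicle only and 100% = full effect of reference inhibitor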
Numbers without * were called inactive; i = inactive; · = no result given. Rule as the data show it, unless noted: active = inhibition above about 4.5%; inactive = the rest.

SMILES	MsrA inhibitor	PLC-beta3 inh	PLCg1 inh	bovine MsrA act	MsrA inh confirm
CC1(C)CC(N2CCOCC2)=CC(=[N+]2CCOCC2)C1	10.4*	2.5	4.5	-8.9	5.5*
CCOC(=O)c1cccc(-c2cc(C(=O)OC)c3n(c2=O)CCC3)c1	·	-11.6	-10.1	·	·
OC1COC(c2ccccc2)OC1C1OC(c2ccccc2)OCC1O (stereo unspecified)	0.6	0.3	0.1	-7.5	·
Cn1c(C(C#N)C(=O)c2ccco2)nc2ccccc21 (stereo unspecified)	5.1*	-1.6	1.0	-2.6	5.5*
COc1ccc(-c2cc3ccc(OCC(N)=O)cc3oc2=O)cc1OC	5.6*	-477.9	-327.7	-7.6	1.3
O=C(N/N=C/c1ccc(Br)s1)c1ccncc1	4.7*	-4.2	-6.0	-8.4	4.8*
O=[N+]([O-])c1cc([N+](=O)[O-])c(Oc2cccc3ccccc23)cc1NN1CCCCC1	0.8	2.1	6.4	-9.9	·
O=C(N[C@H](Cc1ccccc1)C(=O)NCC1CCCO1)[C@H]1O[C@@H](n2ccc(=O)[nH]c2=O)[C@H](O)[C@@H]1O (stereo partly specified)	0.2	5.2	7.2	·	·
COc1ccc(S(=O)(=O)N(C)CC(=O)Nc2cccc(C(C)=O)c2)cc1	-0.9	-0.3	0.8	-3.3	·
Cc1ccc(Cl)c(OCC(=O)Nc2ccc3c(c2)OCCO3)c1	0.5	0.5	4.4	-3.9	·
COc1ccc(/C=N/NC(=O)c2ccc(COc3cccc4cccnc34)cc2)cc1OC	4.9*	-91.6	-80.4	-3.4	2.4
Cn1cc(/C=C(\NC(=O)c2ccccc2)C(=O)N2CCOCC2)c2ccccc21	5.7*	-15.0	-6.1	-4.8	3.3
CCn1c(N)nc2c1c(=O)n(C)c(=O)n2C	0.6	0.4	3.1	-0.1	·
O=C(CN1C(=O)c2ccccc2S1(=O)=O)NC1CC2CCC1C2 (stereo unspecified)	-0.1	-1.4	4.1	-2.8	·
NC(=S)N/N=C/c1ccc(-c2cccc([N+](=O)[O-])c2)o1	5.1*	8.3	6.7	-2.6	7.6*
COC(=O)Nc1cc(C)nc2ccccc12	0.9	-1.8	1.8	-8.7	·
CCS(=O)(=O)Nc1ccc2c(c1)C(=O)N(C)[C@@H]1CC[C@H](CC(=O)NCCCN3CCOCC3)O[C@H]1CO2	·	5.5	2.5	·	·
N#Cc1cc(NC2CCCC2)c([N+](=O)[O-])cc1C#N	42.9*	-7.1	6.2	-2.5	-0.6
CCOC(=O)c1csc(NC(=O)c2cc(=O)c3ccccc3o2)n1	4.7*	1.2	2.2	-7.6	4.4
COc1ccc(/C=N/N(C)c2cc(=O)n(C)c(=O)[nH]2)cc1OC	10.6*	-9.5	-4.8	-3.9	7.0*
O=C(Cn1nc2ccccc2n1)N/N=C/c1cc([N+](=O)[O-])ccc1O	4.7*	2.9	2.2	-3.7	4.4
COc1ccc(Cn2cc(COC(=O)N3CCCC3)nn2)cc1	·	2.8	2.3	·	·
CCOC(=O)c1ccc(Nc2c(OCC)c(=O)c2=O)cc1	5.9*	-18.2	-12.5	-6.8	2.5
CCc1cccc(-n2c(C)cc(O)cc2=O)c1	0.2	2.4	-2.2	·	·
Cn1c(=O)c2c(SCc3ccccn3)nc(CC(C)(C)C)nc2n(C)c1=O	0.2	0.4	1.9	-1.4	·
SMILES	MsrA inhibitor	PLC-beta3 inh	PLCg1 inh	bovine MsrA act	MsrA inh confirm
O=C(O)c1ccc(/C=N/NC(=O)c2cc3ccccc3cc2O)cc1	5.0*	-28.1	-16.1	-7.9	3.0
COc1ccc(C2=NS(=O)(=O)N(C)C(C(=O)NC3CCCC3)=C2)cc1	6.1*	-80.5	-64.9	-1.8	1.6
CCOc1cc(S(=O)(=O)NC2CC2)c(OCC)cc1-n1cnnn1	25.5*	-44.3	-33.5	-1.8	22.7*
Cc1nc([N+](=O)[O-])c(Br)n1Cc1ccccc1	1.8	-1.8	1.1	-2.2	·
COc1ccc(NC(=O)/C=C/c2ccco2)cn1	4.9*	-5.3	-2.7	-6.5	2.1
COC(=O)c1cc(-c2ccc(C)c(C)c2)c(=O)n2c1CCC2	·	-22.0	-13.8	·	·
O=C(N[C@@H](Cc1cccnc1)C(=O)N1CCC[C@H]1C(=O)NC1CCCC1)C1CCCC1	-0.7	2.1	-3.7	·	·
Nc1nc(N)c2sc3nc(C(F)(F)F)cc(C(F)(F)F)c3c2n1	7.5*	-34.7	-28.0	-2.7	1.3
CCC(=O)N/N=C/c1ccc(-c2ccc(Cl)cc2)o1	4.8*	-10.7	-0.8	-3.6	4.2
O=C(NCC(=O)N(CC1CCCO1)C(C(=O)NC1CCCCC1)c1ccc(F)cc1)c1ccco1 (stereo unspecified)	-0.6	0.8	3.0	-11.5	·
O=C(c1ccc(Br)cn1)N1CCC(Oc2cccnc2)CC1	·	2.9	2.7	·	·
O=C(O)c1cccc(Cn2c(Cl)c(/C=N/NC(=O)c3ccccc3)sc2=O)c1	5.7*	-4.9	-2.5	-4.3	5.1*
CC(/C=N/NC(=O)c1nnn(-c2nonc2N)c1C(C)C)=C\c1ccco1	4.9*	-20.0	-12.8	-9.7	5.8*
COc1ccccc1/C=C/C=N/NC(=O)c1cccs1	5.8*	-51.9	-41.2	-3.6	6.7*
CCOC(=O)c1cccc(-n2cccc2/C=C2\NC(=O)N(CC(=O)O)C2=O)c1	5.0*	-9.0	-0.6	-4.2	4.5
